Measurements published in PubChem BioAssay (NCATS).
“And” between values parts separate entries of the source, which are not always exact repeats. Equal entries are not always repeated. Inconclusive results are not listed. The source made the active and inactive calls. Calls come from the whole dose curve; as a rule, active = well fitted curve in the direction sought with a large enough effect; inconclusive = small, poorly fitted or top-dose-only effect, or another doubt; inactive = no such curve, though single readings can be large; an effect the other way counts as inactive or inconclusive.

Columns and labels:
[1] = test system: OV90; test: Primary qHTS to identify gynecologic anti-cancer compounds using libraries of approved drugs and bioactive compounds (AID 1345084); settings: Gynecologic cancer cell panel viability, ATPlite luminescence, 48 h; series mostly up to 57.5 µM; note: nearly all actives have a fitted effect of over 55% in size
Method in brief: (§1)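 Measured: luminescence after ATPlite addition (15 min, RT). Exposure: 48 h, 37 C, 5% CO2.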

[2] = test system: PA-1; test: as above; settings: Gynecologic cancer cell panel viability, ATPlite luminescence, 48 h; series mostly up to 57.5 µM
Method in brief: as §1

[3] = test system: SKOV3; test: as above; settings: Gynecologic cancer cell panel viability, ATPlite luminescence, 48 h; series mostly up to 57.5 µM
Method in brief: as §1

[4] = test system: Tov-21-G; test: as above; settings: Gynecologic cancer cell panel viability, ATPlite luminescence, 48 h; series mostly up to 57.5 µM
Method in brief: as §1

[5] = test system: Tov112D; test: as above; settings: Gynecologic cancer cell panel viability, ATPlite luminescence, 48 h; series mostly up to 57.5 µM
Method in brief: as §1

[6] = Drug repurposing screens with cells derived from glioblastoma tumor samples (AID 1345199); settings: GBM patient neurospheres viability, ATP luminescence, 48 h; note: nearly all actives have a fitted effect of over 40% in size; note: potency is the fitted concentration of half-maximal effect
Method in brief: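 Four patient lines of CD133+ GBM neurospheres were screened at several concentrations; hits were retested in those lines plus three slower-growing GBM lines, using 48-hour treatment and ATP-based viability.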

[7] = at 45.9 µM (top of the series), tumour line B
[8] = at 45.9 µM (top of the series), tumour line D
[9] = at 46.1 µM (top of the series), tumour line C
[10] = at 20 µM (top of the series), tumour line C
[11] = at 21.2 µM (top of the series), tumour line B
[12] = at 46 µM (top of the series), tumour line A
% is set by controls: 0 for no effect and ±100 for the full control effect.

CS(=O)(=O)N(Cc1ccco1)CC(O)Cn1c2ccccc2c2ccccc21 (stereo unspecified)
inactive: Potency [1] | Potency [2] | Potency [3] | Potency [4] | Potency [5]

O=C(NCCN1CCOCC1)c1ccc(Cl)cc1
inactive: Potency [1] | Potency [2] | Potency [3] | Potency [4] | Potency [5] | activity, negative = cell killing [6, 7] -9.41% and -9.63% | activity, negative = cell killing [6, 8] -2.14% and -10.5% | activity, negative = cell killing [6, 9] -17.8% and -11.9%

COc1ccc(C2CC(c3ccccc3)=NN2c2ccc(S(N)(=O)=O)cc2)cc1 (stereo unspecified)
inactive: Potency [1] | Potency [2] | Potency [3] | Potency [4] | Potency [5]

O=C(NC1CCOCC1)c1ccc(-c2cc(-c3cn[nH]c3-c3ccccn3)ccn2)cc1
inactive: Potency [1] | Potency [2] | Potency [3] | Potency [4] | Potency [5]

CCOC(=O)C1=C(N)Oc2ccc(Br)cc2C1C(C#N)C(=O)OCC (stereo unspecified)
inactive: Potency [1] | Potency [2] | Potency [3] | Potency [4] | Potency [5]

CC(C)(C)OC(=O)N[C@H]1CCCCCC=C[C@@H]2C[C@@]2(C(=O)NS(=O)(=O)C2CC2)NC(=O)[C@@H]2C[C@@H](OC(=O)N3Cc4cccc(F)c4C3)CN2C1=O
inactive: Potency [1] | Potency [2] | Potency [3] | Potency [4] | Potency [5]

CC1(C)CCC(CN2CCN(c3ccc(C(=O)NS(=O)(=O)c4ccc(NCC5CCOCC5)c([N+](=O)[O-])c4)c(Oc4cnc5[nH]ccc5c4)c3)CC2)=C(c2ccc(Cl)cc2)C1
inactive: Potency [1] | Potency [2] | Potency [3] | Potency [4] | Potency [5]

COC(=O)[C@@H]1[C@H]2C[C@H]3c4[nH]c5ccccc5c4CCN3C[C@@H]2CC[C@@H]1O
inactive: Potency [1] | Potency [2] | Potency [3] | Potency [4] | Potency [5] | activity, negative = cell killing [6, 7] 3.23% | activity, negative = cell killing [6, 8] 3.82% | activity, negative = cell killing [6, 9] -7.31%

CCN(CC)CCOC(=O)c1ccc(N)cc1
inactive: Potency [1] | Potency [2] | Potency [3] | Potency [4] | Potency [5] | activity, negative = cell killing [6, 10] 5.7% | activity, negative = cell killing [6, 11] -3.94% | activity, negative = cell killing ([6]; at 21.2 µM (top of the series), tumour line D) 2% | activity, negative = cell killing ([6]; at 21.3 µM (top of the series), tumour line A) -17.4%

CC(C)[C@H](CO)Nc1nc(Nc2ccc(C(=O)O)c(Cl)c2)c2ncn(C(C)C)c2n1
inactive: Potency [1] | Potency [2] | Potency [3] | Potency [4] | Potency [5]

Cc1ccccc1C(C(=O)NC1CCCCC1)N(C(=O)Cn1ccnc1C)c1cccc(F)c1 (stereo unspecified)
inactive: Potency [1] | Potency [2] | Potency [3] | Potency [4] | Potency [5]

COc1ccc(Cc2ccc(NC(N)=O)cc2)cc1-c1cccc(Cl)c1
inactive: Potency [1] | Potency [2] | Potency [3] | Potency [4] | Potency [5]

NCCS
inactive: Potency [1] | Potency [2] | Potency [3] | Potency [4] | Potency [5] | activity, negative = cell killing [6, 7] -3.94% and -12.1% | activity, negative = cell killing [6, 8] -6.82% and -13.2% | activity, negative = cell killing [6, 12] -8.15% and -11.3% | activity, negative = cell killing [6, 9] -12.7% and -9.68%

CS(=O)c1ccc(-c2nc(-c3ccc(F)cc3)c(-c3ccncc3)[nH]2)cc1 (stereo unspecified)
inactive: Potency [1] | Potency [2] | Potency [3] | Potency [4] | Potency [5]

CCn1c(C(=O)N(C2CC2)C2CC2)cc2c3c(ncn3C)c(Nc3cc(C)n(C)n3)nc21
inactive: Potency [1] | Potency [2] | Potency [3] | Potency [4] | Potency [5]

CC(=O)Oc1cc2c(s1)CCN(C(C(=O)C1CC1)c1ccccc1F)C2 (stereo unspecified)
inactive: Potency [1] | Potency [2] | Potency [3] | Potency [4] | Potency [5] | activity, negative = cell killing [6, 7] 4.77% | activity, negative = cell killing [6, 8] -7.3% | activity, negative = cell killing [6, 12] -27.4%

C[N+](C)(C)CC(=O)O
inactive: Potency [1] | Potency [2] | Potency [3] | Potency [4] | Potency [5]

CNC(=O)c1ccc2cc(C3(O)CCn4cncc43)ccc2c1 (stereo unspecified)
inactive: Potency [1] | Potency [2] | Potency [3] | Potency [4] | Potency [5]

Clc1ccc(Cn2c(CN3CCCC3)nc3ccccc32)cc1
active: Potency ([6]; tumour line A) 2510 nM
inactive: Potency [1] | Potency [2] | Potency [3] | Potency [4] | Potency [5] | activity, negative = cell killing [6, 10] -7.94% | activity, negative = cell killing [6, 11] -28.4%

COc1ccc2cccc(CCNC(C)=O)c2c1
inactive: Potency [1] | Potency [2] | Potency [3] | Potency [4] | Potency [5]

CN(C)c1cc(NC(=O)CNC(C)(C)C)c(O)c2c1C[C@@H]1C[C@H]3[C@H](N(C)C)C(=O)C(C(N)=O)=C(O)[C@@]3(O)C(=O)C1=C2O
inactive: Potency [1] | Potency [2] | Potency [3] | Potency [4] | Potency [5] | activity, negative = cell killing [6, 7] 8.46% | activity, negative = cell killing [6, 8] 6.87% | activity, negative = cell killing [6, 12] -27.8% | activity, negative = cell killing [6, 9] 0.651%

CCN(CC)CCNC(=O)c1ccc(N)cc1
inactive: Potency [1] | Potency [2] | Potency [3] | Potency [4] | Potency [5] | activity, negative = cell killing [6, 7] -3.23% | activity, negative = cell killing [6, 9] 15.6%
